Experimental data: PubChem BioAssay AID1851 (National Center for Advancing Translational Sciences (NCATS), 2009)
About 5,800 (36%) of roughly 16,000 compounds were called active. Inconclusive results (about 23%) are left out. The list shows a part of the results. Values without a mark were called inactive. Calls follow the shape of the dose curve; as a rule, active = well fitted curve in the direction sought with a large enough effect; inconclusive = small, poorly fitted or top-dose-only effect, or effect the other way; inactive = no such curve, though single readings can be large or run the other way.
% is scaled to controls: 0 for no effect and ±100 for the full control effect.

The molecules below were run against Cytochrome P450 2C19 (Homo sapiens) (UniProt P33261) (assay: Cytochrome panel assay with activity outcomes). Details: recombinant CYP, pro-luciferin dealkylation, luminescence, p450-cyp2c19; series mostly up to 57.1 µM; activity, negative = inhibition: at the top concentration.
Sequence of Cytochrome P450 2C19 (Homo sapiens) (P33261 whole entry, looked up): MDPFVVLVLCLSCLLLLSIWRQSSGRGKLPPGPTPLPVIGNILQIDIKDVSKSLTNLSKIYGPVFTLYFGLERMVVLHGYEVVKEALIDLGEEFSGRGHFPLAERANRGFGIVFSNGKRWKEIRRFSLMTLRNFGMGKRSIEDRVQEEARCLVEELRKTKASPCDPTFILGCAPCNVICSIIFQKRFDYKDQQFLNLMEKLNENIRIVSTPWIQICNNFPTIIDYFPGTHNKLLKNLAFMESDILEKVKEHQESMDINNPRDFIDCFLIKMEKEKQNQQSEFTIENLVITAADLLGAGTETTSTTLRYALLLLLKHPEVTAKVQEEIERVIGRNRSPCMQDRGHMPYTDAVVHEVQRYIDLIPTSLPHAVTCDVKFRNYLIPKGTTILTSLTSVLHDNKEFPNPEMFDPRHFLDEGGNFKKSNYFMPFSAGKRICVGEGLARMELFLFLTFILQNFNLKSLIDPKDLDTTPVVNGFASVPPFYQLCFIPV
CC1CCN(S(=O)(=O)c2ccc3c(c2)C(=NO)c2cc(S(=O)(=O)N4CCC(C)CC4)ccc2-3)CC1 was tested, and the AC50 was 4.47 µM (active). N#Cc1cccc(NC(=O)N2CCCC3(CCN(C(=O)c4cnccn4)CC3)C2)c1 was tested, and the “activity, negative = inhibition” value was -28%. With COc1ccccc1NC(=O)CN1CCN(C2c3ccccc3-c3ccccc32)CC1 the AC50 was 0.708 µM (active). In the case of COC(=O)c1ccc(C2C(Oc3ccccc3)C(=O)N2CCc2ccc(OC)c(OC)c2)cc1 (stereo unspecified), the AC50 is reported as 1.58 µM (active). With CN1CCN(c2ncc3nc(-c4cccs4)c(=O)n(-c4ccccc4)c3n2)CC1 the “activity, negative = inhibition” value was 22.2%. In the case of O=c1[nH]c2[nH]c(=S)[nH]c(=S)c2[nH]1, the AC50 is reported as 0.631 µM (active). Cc1cccc(N/C(N)=N/c2nc(C)cc(C)n2)c1 was tested, and the “activity, negative = inhibition” value was -35.4%. With Cc1noc(C)c1-c1nccc(N(C)C)n1 the “activity, negative = inhibition” value was -28.6%. CCC(C)NC(=O)C1CCCN(C(=O)NC2CCCCC2)C1 (stereo unspecified) was tested, and the AC50 was 14.1 µM (active). In the case of COC(=O)[C@@H]1C[C@H]1[C@@H](NC(=O)c1ccccc1)c1ccccc1, the AC50 is reported as 1.26 µM (active). In the case of O=C(O)CCCCCCCC(=O)O, the “activity, negative = inhibition” value is reported as 14.9%. CCCn1nc2cc(C(=O)NCCc3ccc(C)cc3)ccc2c1OCC was tested, and the AC50 was 25.1 µM (active). For CN1C(=C2C(=O)OC(C)(C)OC2=O)Sc2ccccc21, the AC50 was 1 µM (active). CC(=O)OC[C@H]1O[C@@H](O/N=C(\C)CCC(=O)OC[C@@H]2O[C@H](C#Cc3ccccc3)C=C[C@@H]2Oc2ccc(C)cc2)[C@H](OC(C)=O)[C@@H](OC(C)=O)[C@H]1OC(C)=O showed an activity, negative = inhibition of -18.3% [at 11.4 µM]. For Cc1cc(OC(=O)c2ccccc2Cl)cc(=O)n1C, the “activity, negative = inhibition” value was -13.3%. With CN(C)c1ncc2nc(-c3ccccc3)c(=O)n(Cc3ccc(F)cc3)c2n1 the “activity, negative = inhibition” value was -22%. For CCOC(=O)CSC1=NC(=O)/C(=C\c2ccc(OC(C)=O)cc2)S1, the AC50 was 15.8 µM (active). In the case of Cc1cccc(NC(=S)NNC(=O)CC(C)O)c1C (stereo unspecified), the “activity, negative = inhibition” value is reported as -0.296%. CCOC(=O)c1c(NC(=O)/C=C/c2ccc3c(c2)OCO3)sc(C)c1CC was tested, and the AC50 was 5.01 µM (active). With Cc1cc(Cc2c(C)c(C)c(Cc3cc(C)cc(C(C)(C)C)c3O)c(C)c2C)c(O)c(C(C)(C)C)c1 the activity, negative = inhibition was 37.4% [at 11.4 µM]. CN(C)c1ccc(-c2nccc(Nc3ccc(F)cc3)n2)cc1 was tested, and the AC50 was 3.16 µM (active). With Cc1ccc(NC(=O)c2c(C(F)(F)F)nn(C)c2SCc2cccc(C(F)(F)F)c2)cc1C the AC50 was 0.562 µM (active). Cc1c(C(=O)NC2CCCc3ccccc32)oc2ccc(S(=O)(=O)N3CCOCC3)cc12 (stereo unspecified) was tested, and the AC50 was 11.2 µM (active). Work on CC[C@@H](c1ccccc1)n1c(=O)n2n(c1=O)[C@H]1[C@H](O)[C@H]3O[C@@H]3/C(=N/OC/C=C(\C)CCC=C(C)C)[C@@H]1CC2 yielded an activity, negative = inhibition of -35.5% [at 11.4 µM]. For N#CCCn1c(=O)c(-c2cccc(C#N)c2)nc2cnc(Oc3cccc(Cl)c3)nc21, the “activity, negative = inhibition” value was -21.1%. Cc1ccc2cc(CCNC(=O)c3ccc(Br)o3)c(=O)[nH]c2c1 was tested, and the AC50 was 2.24 µM (active). Cc1ccc(S(=O)(=O)N(CC(=O)N2CCN(c3ccc(F)cc3)CC2)C2CCCCC2)cc1 was tested, and the AC50 was 2.82 µM (active). COc1cccc(-c2cncnc2NCc2ccc(OC)cc2OC)c1 was tested, and the AC50 was 1.26 µM (active). For COc1ccccc1-c1cc(N(C)Cc2ccco2)ncn1, the AC50 was 3.98 µM (active). With Cc1ccccc1-n1nc2c(c1NC(=O)c1ccc(S(=O)(=O)N(C)C)cc1)CSC2 the AC50 was “inactive”. Nc1c2c(=O)oc(-c3ccccc3)cc2nn1-c1ccccc1 was tested, and the AC50 was 14.1 µM (active). For Cc1nc(SCC(=O)Nc2c(C)n(C)n(-c3ccccc3)c2=O)nc(C)c1C, the “activity, negative = inhibition” value was -7.06%. In the case of C[C@@]12CCC(=O)C=C1CC[C@@H]1[C@@H]2[C@H](O)C[C@]2(C)[C@@H]1CC[C@]2(O)C(=O)CO, the activity, negative = inhibition is reported as 16.8% [at 25.6 µM]. With Br/C(=N\Nc1nn[nH]n1)c1ccncc1 the activity, negative = inhibition was 22.2% [at 11.4 µM]. Molecule C#CCCCO/N=C1/C[C@@H](O)[C@@H](O)[C@@H]2[C@@H]3C(=O)N(CC)C(=O)[C@H]3CC[C@H]12 has an activity, negative = inhibition of -28.1% [at 11.4 µM]. With COCC(=O)N1CCC2(CCCN(C(=O)Nc3ccccc3)C2)CC1 the “activity, negative = inhibition” value was 3.47%. CC(=O)N(CC(O)CN(C(C)=O)c1c(I)c(C(=O)NC[C@@H](O)CO)c(I)c(C(=O)NC[C@@H](O)CO)c1I)c1c(I)c(C(=O)NC[C@@H](O)CO)c(I)c(C(=O)NC[C@@H](O)CO)c1I was tested, and the activity, negative = inhibition was -17% [at 25.6 µM]. CCN1C(=O)[C@H]2[C@H]3[C@H](O)[C@H](O)C/C(=N/O[C@@H](C)c4cn([C@H]5COC[C@H]5O)nn4)[C@@H]3CC[C@@H]2C1=O was tested, and the “activity, negative = inhibition” value was 27.9% [at 11.4 µM]. In the case of Cc1nc(-c2c(C(F)(F)F)noc2-c2ccc(O)cc2O)cs1, the AC50 is reported as 1.26 µM (active). O=C(Oc1ccccc1)N1CCC2(CC1)CN(c1ccccn1)C2 was tested, and the “activity, negative = inhibition” value was -4.95%. In the case of CN1CCc2ccccc2[C@@H]1Cc1ccccc1NC(=O)c1sc2ccccc2c1Cl, the AC50 is reported as 2.51 µM (active). In the case of Oc1ccc([C@@H]2CNCCc3c2cc(O)c(O)c3Cl)cc1, the “activity, negative = inhibition” value is reported as 14.3%. CN(C(=O)c1c(O)c2ccccc2n(C)c1=O)c1ccccc1 was tested, and the “activity, negative = inhibition” value was -26.4%. In the case of COc1ccc(/C=N/n2c(C)nnc2C)c(OC)c1, the AC50 is reported as “inactive”. In the case of Cn1cccc1/C=N/NC(=O)c1sc2ccccc2c1Cl, the AC50 is reported as 7.94 µM (active). For O=C(c1cnccn1)N1CCC[C@@]2(CCN(c3ccncc3)C2)C1, the “activity, negative = inhibition” value was 3.85%. In the case of Cc1cc(C)cc(NC(=O)N2CCCC2C(=O)Nc2ccc(-n3cnnn3)c(C)c2)c1 (stereo unspecified), the AC50 is reported as 0.282 µM (active). In the case of CCOc1ccc(-n2c(SCC(=O)Nc3ccc4c(c3)OCCO4)nc3c(c2=O)SCC3)cc1, the AC50 is reported as 2.82 µM (active). With Cc1ccc(-[n+]2cc(=O)o[nH]2)cc1 the activity, negative = inhibition was -19.9% [at 11.4 µM]. With O=C(Nc1nnc(C2CC2)s1)C1Cc2ccccc2CN1S(=O)(=O)c1ccccc1F (stereo unspecified) the AC50 was 0.0282 µM (active). In the case of COc1ccc(C2=Nc3cccc4cccc(c34)N2)cc1, the “activity, negative = inhibition” value is reported as -28.3%.
